Molecules are shown by their SMILES. Values joined by “and” are separate entries in the source; they are usually repeats but may differ in a detail not shown here. Identical values can stand only once. Hit rate of the full screen: of about 300,000 compounds, about 37,000 (12%) were called active. Rule as the data show it: active = max response mostly above about 13% (no sharp cut-off); inactive = mostly below about 14%. Only a selection was taken, and actives are over-represented in it overall.

Here are results for 58 compounds from PubChem BioAssay AID2314 (National Center for Advancing Translational Sciences (NCATS), 2010).

This experiment is described as follows: Cycloheximide Counterscreen for Small Molecule Inhibitors of Shiga Toxin. Also: read at 38.3 µM for the half of the compounds with a filed dose; 0% is about no effect. The following applies: cell reporter, cycloheximide protein synthesis inhibition counterscreen; active compounds read high. A general note: Counterscreens check selectivity or assay interference.
With `Cc1ccc(N(CC(=O)NC2CCCCC2)C(=O)CCCC(=O)Nc2ccccn2)c(C)c1`, the max response is -2.99% (inactive).

As for `COC(=O)c1ccc(CSc2ccccc2C)o1`, the max response is -1.75% (inactive). The figure for `O=C(Nc1nc2ccc([N+](=O)[O-])cc2s1)c1ccc(S(=O)(=O)N2CCCc3ccccc32)cc1` is -2.29% (inactive); for `CCOC(=O)C1CCN(C(=O)COc2cc(C)c(Br)c(C)c2)CC1` it is -0.76% (inactive); for `COc1ccc(Cl)cc1NC(=O)CCS(=O)(=O)c1ccc(Br)cc1` it is -3.81% (inactive). The figure for `CCN(CC)C(=O)CC(c1ccc2c(c1)OCO2)c1c(OC)cc(OC)c2c(-c3ccccc3)cc(=O)oc12` (stereo not drawn) is 7.27% (inactive) and 12.1% (inactive). With `FC(F)Oc1ccccc1C1CC(c2ccc(Br)s2)Nc2ncnn21` (stereo not drawn), the max response was -4.82% (inactive). Take `COc1ccc(-n2c(=O)[nH]c3cc(C(=O)NCCc4ccc(OC)c(OC)c4)ccc3c2=O)c(OC)c1`: the max response is 0.206% (inactive). Take `CC(=O)Nc1ccc(/C=N/Nc2ccc(C(=O)c3c(C)cc4ccccn34)cc2[N+](=O)[O-])cc1`: the max response is 3.53% (inactive). The figure for `CC1CCCCN1CCCNC(=O)Cn1ncc2c([nH]c3ccccc32)c1=O` (stereo not drawn) is -1.43% (inactive); for `O=C(NCCCN1CCOCC1)c1cnn2c(-c3ccccc3)cc(-c3ccccc3)nc12` it is -2.91% (inactive); for `Cc1ccc(C(=O)N/C(=C/c2cccs2)C(=O)NCC2CCCO2)cc1` (stereo not drawn) it is -3.91% (inactive).

Take `CCc1ccc(Oc2coc3cc(O)ccc3c2=O)cc1`: the max response is 31.5% (active). As for `COc1ccc(NC(=O)CN(C)S(=O)(=O)c2ccccc2)cc1OC`, the max response was -1.84% (inactive). As for `C[C@@H](NC(=O)OC(C)(C)C)c1nnc(S(=O)(=O)Cc2ccccc2)o1`, the figure is 15.5% (active). For `O=C(NCC1CCCO1)c1cc(-c2ccccc2)nc2ccccc12` (stereo not drawn), the max response was 9.86% (inactive). As for `COc1cccc(NC(=O)CCNS(=O)(=O)c2ccc3c(c2)oc(=O)n3C)c1`, the figure is 0.768% (inactive). As for `CNc1ccc(SC#N)cc1`, the figure is -2% (inactive). Consider `COc1ccccc1CN(C)c1nnnn1-c1ccccc1`, for which the max response is -3.28% (inactive). `COc1ccc(Cn2c(O)c(/C=C3/C=CC=N3)c(=O)[nH]c2=O)cc1`: the max response is 1.33% (inactive). With `CN(C(=O)CSc1nnnn1-c1ccccc1)C1CCCCC1`, the max response is 17.1% (active).

For the compound `Cc1cccc(NC(=O)C2CCN(S(=O)(=O)c3cccc4cccnc34)CC2)c1`, the max response was -2.32% (inactive). As for `Cc1nc(N=C(N)N)nc2c(C)cccc12`, the figure is 3.71% (inactive); as for `CCOCCCNC(=O)C(NC(=O)c1ccc(=O)[nH]c1)c1ccc(C)cc1` (stereo not drawn), -5.76% (inactive); as for `CCOc1ccc(C2/C(=C(/O)c3ccc4c(c3)CC(C)O4)C(=O)C(=O)N2CCCn2ccnc2)cc1` (stereo not drawn), 0.806% (inactive). As for `COc1cc(-c2cc(C(=O)OCC(=O)Nc3ccc4c(c3)OCO4)c3ccccc3n2)cc(OC)c1OC`, the figure is 4.65% (inactive). The figure for `O=S1(=O)N=C(N(CCO)/N=C/c2ccccc2F)c2ccccc21` is -7.2% (inactive); for `CCCCOc1ccc(C(=O)NCc2ccco2)cc1` it is 27.4% (active).

As to `Cc1ccccc1/[N+]([O-])=C/c1ccncc1`, the max response is 9.27% (inactive). As for `O=[N+]([O-])c1cccc(/C([O-])=C(/C(=S)Nc2ccccc2F)[n+]2ccccc2)c1`, the figure is 44.3% (active). In the case of `COc1ccc(NC(=O)C2CCC(CNS(=O)(=O)c3csc(C(N)=O)c3)CC2)cc1OC` (stereo not drawn), the max response was -7.21% (inactive).

Turning to `Cc1ccc(C(=O)c2c(NC(=O)c3ccncc3)sc3c2CCCC3)cc1`, the max response is -4.15% (inactive). The figure for `O=C(Nc1nnc(SCc2ccc(Cl)cc2Cl)s1)C1COc2ccccc2O1` (stereo not drawn) is -3.01% (inactive). The figure for `CCC(C)NC(=O)c1cc(Cl)ccc1OC` (stereo not drawn) is 5.03% (inactive). As to `CCN1CCN(c2sc(S(C)(=O)=O)nc2S(=O)(=O)c2ccc(Cl)cc2)CC1`, the max response was 13.5% (inactive). As for `CS(=O)(=O)N1CCN(C(=O)Cc2ccccc2)CC1`, the figure is -2.32% (inactive); as for `CCCc1ccc(C(=O)[C@@H]2[C@@H](C(C)=O)N3c4ccc(F)cc4C=C[C@@H]3[C@@]23C(=O)Nc2ccccc23)cc1`, -1.55% (inactive). As for `COc1ccc(NC(=O)C(C)N2c3cccc4cccc(c34)S2(=O)=O)c(OC)c1` (stereo not drawn), the figure is -5.29% (inactive); as for `CC(=O)c1sc(NC(=O)CCCOc2ccccc2C)nc1C`, 1.03% (inactive). Take `Cc1cccc(NC(=O)Nc2ccc3c(c2)OCO3)n1`: the max response is 45.7% (active). The figure for `c1ccc2c(c1)CCc1snnc1-2` is -1.75% (inactive). As for `O=C(CN1CCCCCC1)Nc1ccc(S(=O)(=O)N2CCCCC2)cc1`, the figure is -2.88% (inactive); as for `O=C(CN1C(=O)c2cccnc2Oc2ccc(Cl)cc21)Nc1ccc(F)cc1`, -3.07% (inactive). For the compound `Cn1cc([N+](=O)[O-])c(C(=O)Nc2cnn(Cc3ccc(F)cc3)c2)n1`, the max response was 9.36% (inactive). The figure for `O=C(NNS(=O)(=O)c1ccccc1)c1cnn(-c2ccc(Cl)cc2)c1C(F)(F)F` is 1.19% (inactive); for `CCOC(=O)C1(Cc2cccc(OC)c2)CCN(C(C)CC(C)(C)O)CC1` (stereo not drawn) it is -3.86% (inactive); for `C=CCC1CCC(=O)N2CCCC12` (stereo not drawn) it is -5.3% (inactive). The figure for `CC(=O)c1sc(N/N=C/c2ccc(C(C)C)cc2)nc1C` is 43% (active); for `COc1ccc(CCNC(=O)CN(C)S(=O)(=O)c2ccc3nc(C)sc3c2)cc1OC` it is -1.23% (inactive). As to `O=C(CN1CCN(c2ccccn2)CC1)Nc1ccc(Br)cc1`, the max response was -4.91% (inactive). Take `CCOc1ccccc1/C=N/Nc1nc2ccccc2o1`: the max response is 11.2% (active).

In the case of `CCN1CCC(=NNC(=O)c2ccc(C)c([N+](=O)[O-])c2)CC1`, the max response was -3.08% (inactive).

Take `Cn1c(=NC(=O)CSCC(=O)N2CCCCC2)sc2ccccc21`: the max response is 2.51% (inactive). The figure for `CCCC(=O)Nc1ccc(C(=O)N/N=C/c2ccc[nH]2)cc1` is 7.57% (inactive); for `O=C(CSc1nnnn1C1CCCC1)N1CCCCC1` it is 27% (active); for `COc1cc(SC)ccc1C(=O)Nc1nc(C)cs1` it is -6.32% (inactive). Regarding `CC1=C/C(=N\OS(=O)(=O)c2ccccc2)C=CC1=O`, the max response is 35% (active).

Regarding `O=S(=O)(NC1CC1)c1ccc(F)c(F)c1`, the max response is -2.05% (inactive).
